# Laboratory results taken from PubChem BioAssay AID504634 (The Scripps Research Institute Molecular Screening Center, 2011).
# Among all 340,000 compounds or so, about 280 (0.082%) were called active. Cut-off read from the data, not from the text of the source: active = inhibition mostly above about 23% (no sharp cut-off); inactive = mostly below about 18%. Only a selection was taken, and actives are over-represented in it overall.
# Target: 5-hydroxytryptamine receptor 5A (Homo sapiens) (UniProt P47898)
# Sequence (P47898 whole entry, looked up): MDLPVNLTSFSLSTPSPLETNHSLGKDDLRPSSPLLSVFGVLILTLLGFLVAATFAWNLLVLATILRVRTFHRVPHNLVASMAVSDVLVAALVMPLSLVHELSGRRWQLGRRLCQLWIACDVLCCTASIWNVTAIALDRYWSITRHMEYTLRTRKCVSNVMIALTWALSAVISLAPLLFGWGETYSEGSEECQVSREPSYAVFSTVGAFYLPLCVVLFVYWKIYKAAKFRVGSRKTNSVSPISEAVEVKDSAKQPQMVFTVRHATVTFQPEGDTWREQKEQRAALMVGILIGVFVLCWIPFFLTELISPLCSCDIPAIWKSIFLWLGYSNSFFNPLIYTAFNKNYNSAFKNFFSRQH
# Experiment: HTR5A inverse agonists in luminescence cell assay, primary screen, counter-screen for OPRM1-OPRD1 heterodimer inverse agonist project, full-deck HTS (AID 504634);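 note: 0% = cells with DMSO and 100% = no-cell wells with DMSO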
# Conditions: HTR5A cell line, inverse agonism, at 9.3 µM, hits give high values
row,SMILES,inhibition
1,COC1C(O)C(C)OC(OC2CCC3(C=O)C(CCC4C3CCC3(C)C(C5=CC(=O)OC5)CCC43O)C2)C1O (stereo not given),-11% (inactive)
2,c1ccc(C2NCc3ccccc3-n3cccc32)cc1 (stereo not given),-5.59% (inactive)
3,CC(=O)OC1C2(CC3N4C(=O)C5(CO)SSC4(CC31O)C(=O)N5C)OC(C)C(C)(C)C2=O (stereo not given),97.6% (active)
4,COC(=O)C1=C(c2cc3ccccc3s2)C[C@@H]2CC[C@H]1N2C(=O)NC(C)C,5.09% (inactive)
5,C[C@]12CCC3C(CC[C@H]4[C@H](O)[C@H](O)CC[C@]34C)C1CC[C@@H]2O (stereo not given in full),-10.8% (inactive)
